This is a sample that favours compounds with a hit; in the whole collection about 12% have one here.
Pf growth 96h = inhibits malaria parasite growth, 96 h; 6.9% of 320,000 active; Potency, µM (series often up to 28.7 µM), for inactives: at the top dose activity change, negative = inhibition, actives largely listed as inhibitors; P. falciparum luciferase reporter growth, 96 h; further: potency means the concentration at half of the fitted maximal effect; on the % scale 0 is the no-effect control and ±100 the full control effect
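Two-generation exposure (96 h) targets delayed-death phenotype. Reporter parasites carrying integrated firefly luciferase, in red cells at 2% hematocrit and 0.05% parasitemia final, kept at 37 C, 5% CO2; luminescence loss indicates inhibition.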
AMA1 RON2 block = AMA1-RON2 (P. falciparum) interaction inhibition; 0.2% of 360,000 active; Potency, µM (titrated, usually from 58.2 µM), without a hit: top-dose activity change, negative = inhibition, actives largely listed as inhibitors; AlphaScreen AMA1-biotinylated RON2 peptide binding;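 further: potency means the concentration at half of the fitted maximal effect; 0% = vehicle wells and -100% = peptide control; nearly all actives have a fitted effect of over 45% in size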
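AMA1 (3D7) with his tag at 25 nM final met compounds first, then biotinylated RON2 peptide at 25 nM; detection used donor plus acceptor beads, 10 µg/mL apiece, read by AlphaScreen after 30 min at room temperature.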
Pf growth 48h = inhibits P. falciparum growth in the first generation, 48 h | P. falciparum luciferase growth in erythrocytes, 48 h | Potency, µM (titrated, usually from 28.7 µM), for inactives: at the top dose activity change, negative = inhibition, usual class: inhibitors | 5.9% of 310,000 active; further: potency means the concentration at half of the fitted maximal effect; on the % scale 0 is the no-effect control and ±100 the full control effect
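Parasite viability was followed by luminescence of a genomically integrated firefly luciferase. Cultures held 0.1% parasitemia at 2% hematocrit (final), incubated under 5% CO2 at 37 C.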
SARS PLpro yeast-1 = blocks SARS-CoV papain-like protease in a yeast assay; S. cerevisiae expressing SARS-CoV PLpro, growth rescue; Potency, µM (titrated, usually from 32.9 µM), for inactives: top-dose activity, positive = growth rescue, most hits filed as activators; 0.19% of 330,000 active; calls by dose curve; further: potency means the concentration at half of the fitted maximal effect; 0% is about no effect; nearly all actives have a fitted effect of over 55% in size
NS1 function inh = influenza NS1 inhibition; Potency, µM (highest dose often 46.1 µM), without a hit: top-dose activity, positive = more growth; 0.4% of 270,000 active; AID 2326; calls by dose curve; further: potency means the concentration at half of the fitted maximal effect; actives are rising curves; nearly all actives have a fitted effect of over 50% in size
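Read-out: OD600 growth recovery of NS1-expressing budding yeast. Cells grown overnight at 30C in -URA glucose medium, washed, resuspended and diluted 1:100 in 2% galactose assay medium, pH 6.0. Same strain lacking NS1 served as positive control.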
HCV inhibitor = HCV inhibition | Potency, µM (highest dose often 41.8 µM), for the others: at the top dose activity change, negative = inhibition, actives largely listed as inhibitors | Huh7.5.1 HCVcc-Cre infection, luciferase reporter, 44 h | AID 651820 | 3.4% of 340,000 active; further: potency means the concentration at half of the fitted maximal effect; on the % scale 0 is the no-effect control and ±100 the full control effect
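Seed cells (1,000/well) for 4 h; treat with compound and infect with HCVcc-Cre, moi about 0.5. Incubate 44 h, then detect luciferase activity.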
SARS PLpro yeast-2 = Inhibits SARS-CoV PLP in yeast, hit validation | yeast expressing SARS-CoV PLpro, growth phenotype rescue | 19% of 1,000 active | AID 652038 | calls only | shares compounds with SARS PLpro yeast-1; call rule not given here
An asterisk follows results filed as active; i = inactive; ? = inconclusive; . = not tested or not shown; + = active, no number; [ ] = another dose, or the depositor's remark. Unless noted, the call rests on the fitted dose curve; in most records, active means well fitted curve in the direction sought with a large enough effect; inconclusive means small, poorly fitted or top-dose-only effect, or another doubt; inactive means no such curve, though single readings can be large; an effect the other way counts as inactive or inconclusive.

SMILES | Pf growth 96h | AMA1 RON2 block | Pf growth 48h | SARS PLpro yeast-1 | NS1 function inh | HCV inhibitor | SARS PLpro yeast-2
COc1ccc(/C=N/NC(=O)CCn2cnc(-c3ccccc3)c2-c2ccccc2)cc1 | -25% | -8% | ? | 0% | -18% | 9% | .
Cc1cc(-n2ccnc2)n2c(nc3ccccc32)c1C#N | -47% | 3% | . | ? | 5% | 13% | ?
CCOc1cc(CNCCc2ccccc2)ccc1OCC(=O)NC(C)(C)C | 0% | -2% | ? | 18µM* | 1% | ? | i
Cc1cccc(NC(=O)COC(=O)CNC(=O)C2CCCCC2)c1 | 43% | 29% | . | ? | 2% | 23% | i
CC(C)CCN=Cc1c(O)n(-c2ccccc2)c(=O)c2ccccc12 | ? | -24% | . | 4% | 2% | 0% | .
CCOCCn1c(CN2CCN(C)CC2)nc2c1c(=O)n(C)c(=O)n2C | 25% | 11% | 0% | -1% | 3% | 22% | .
O=C(COC(=O)c1ccc2ncsc2c1)Nc1ncc(Cl)cc1Cl | 177% | -11%[11.6 µM] | 107% | 22µM* | 22% | 7% | i
Cc1sc2c(c1C)CN(CCN1CCOCC1)CN2C(=O)c1ccccc1 | 14% | -14% | 37% | 0% | . | -1% | .
O=C(NC1CCCC1)C(c1ccncc1)N(Cc1ccccc1)C(=O)Cc1cccs1 (stereo unspecified) | ? | 3% | ? | 13% | 7% | 7% | .
C#CCOCCOCCOCCNc1nc(N2CCN(C(=O)[C@H]([C@@H](C)CC)n3cc(CCCN=C(N)N)nn3)CC2)nc(N2CCN(C(=O)[C@H]([C@@H](C)CC)n3cc(CCC(=O)O)nn3)CC2)n1 | . | -8% | . | . | . | 3%[8.37 µM] | .
O=C(Nc1ccc(S(=O)(=O)N2CCOCC2)cc1)c1ccc(Cl)cc1 | ? | -1% | ? | -2% | -5% | ? | .
O=C(CNC(=O)C1COc2ccccc2O1)Nc1ccc(F)c(F)c1 (stereo unspecified) | . | -18% | . | -1% | . | 6% | .
O=C(OCC(=O)c1ccc(Cl)cc1Cl)c1ccccn1 | . | -20% | . | -1% | . | 1% | .
Cc1cc([N+](=O)[O-])nn1Cc1ccc(C(=O)N/N=C/c2ccc(O)cc2O)cc1 | -89% | 52% | ? | 3.2µM* | 28% | ? | ?
N#C/C(=C\c1cccnc1)C(=O)Nc1ccc(O)cc1F | 3% | -2% | 1% | 2% | 7% | 6% | .
CCN(CC)c1ccc(/C=N/Nc2nc(C)cc(=O)[nH]2)c(O)c1 | 1.9µM* | 16% | 1.9µM* | 4.5µM* | 14% | 4µM* | i
CC(=O)O[C@@H]1[C@@]2(C)O[C@H]2CC[C@]23O[C@H]2[C@H](OC3=O)C2=C(C)C(=O)O[C@@]21O | -18% | 0% | 20% | ? | 11% | ? | i
COc1cccc(NC(=O)Cc2nnc(SCCOc3ccccc3)n2C)c1 | . | -6% | 6% | -1% | -7% | -9% | .
CC(C)c1cccc(C(C)C)c1NC(=O)CN1C(=O)NC2(CCCCCCC2)C1=O | ? | 10% | -8% | 0% | . | -12% | .
COc1ccc(NC(=O)CSc2ccc(-c3ccccn3)nn2)cc1OC | ? | -4% | ? | 10µM* | 2% | 2% | i
CCC(=O)N1CCN(c2nc3ccccc3s2)CC1 | 66% | -3% | . | -9% | -5% | ? | .
CN(C)c1ccc(-c2nc3ccccn3c2/N=C/c2ccc(Br)cc2)cc1 | -54% | ? | ? | . | 28% | 25% | i
CCOc1ccc(S(=O)(=O)N(CC)CC(=O)N2CCOCC2)cc1C | 24% | 7% | -1% | -3% | 5% | -19% | .
Cc1c(NC(=O)C(C)N(c2ccccc2)S(C)(=O)=O)c(=O)n(-c2ccccc2)n1C (stereo unspecified) | 14% | 2% | 30% | 1% | -1% | -20% | .
O=C(COc1ccccc1)NCc1nnc2c3ccccc3c(-c3ccccc3)nn12 | ? | -9% | ? | . | 4% | 0% | i
SMILES | Pf growth 96h | AMA1 RON2 block | Pf growth 48h | SARS PLpro yeast-1 | NS1 function inh | HCV inhibitor | SARS PLpro yeast-2
O=C(N/N=C/c1c(O)n(-c2ccccc2Cl)c(=O)c2ccccc12)c1cccnc1 | ? | 44% | ? | 5.6µM* | . | 4% | i
O=C(CNC(=O)C1CCCCC1)NCc1ccco1 | 21% | 13% | 7% | 0% | -7% | 12% | .
Cc1ccc(-c2cc(C(=O)NCc3cnn(C)c3C)c3cc(Br)ccc3n2)cc1 | ? | -13% | 2% | ? | 8% | ? | i
CN(c1ccccc1)S(=O)(=O)c1cccc(NC(=O)c2ccc(=O)[nH]n2)c1 | . | -14% | . | 2% | . | ? | .
CCC1(CC)C(=O)N(C)C(=O)NC1=Nc1ccc(OC)cc1 | . | 14% | -4% | 1.8µM* | 7% | 8% | i
C[C@H](CO)N1C[C@H](C)[C@@H](CN(C)Cc2ccc(C(=O)O)cc2)Oc2c(NC(=O)Cc3ccccc3)cccc2C1=O | . | 3% | . | 11µM* | . | 13% | i
C=C(C)Cn1c(SCC(=O)N/N=C/c2c(O)ccc3ccccc23)nc2ccccc2c1=O | 0% | 37% | -1% | 10µM* | 18% | ? | +
CC(C)=CCN1CCN(CC#Cc2ccccc2)CC1CCO (stereo unspecified) | 42% | 0% | ? | 0% | 1% | -2% | .
CC(C)C[C@H]1CN=C(N(C)C)N1CCCCc1ccccc1 | ? | -1% | 5.2µM* | 6.3µM* | . | ? | i
O=C(N/N=C/c1cc([N+](=O)[O-])ccc1O)c1cc(-c2ccccc2)nc2ccccc12 | -73% | 26% | 2.9µM* | . | 7% | ? | +
CCSc1nc2c(c(=O)[nH]1)C(c1cccs1)C(C(=O)OC)=C(C)N2 (stereo unspecified) | -12% | 6% | 20% | 23% | 20% | -21%[8.37 µM] | .
O=C(COC(=O)CCC(=O)c1cccs1)Nc1cccc(F)c1 | -13% | 4% | -6% | 2% | . | 20% | .
Cc1noc(C(=O)N2CC3(C)CC2CC(C)(C)C3)c1Cl (stereo unspecified) | ? | 1% | . | 4.5µM* | ? | -21% | i
S=c1[nH]nc(-c2ccncc2)n1/N=C/c1ccccc1 | ? | 59% | -6% | ? | 17% | -1% | i
CC(C)NC(=O)CN1C(=O)NC(CCc2ccccc2)C1=O (stereo unspecified) | ? | 16% | 3% | 3.5µM* | 14% | 2% | i
CC(C)=CCC(C)(C)/C=N/NC(N)=O | 55% | 1% | 0% | 7% | -5% | 15% | .
O=C(COC(=O)c1cnc(Cl)c(Cl)c1)Nc1ccc(S(=O)(=O)N2CCCC2)cc1 | -28% | -11% | -2% | ? | 6% | 0% | i

From PubChem
